Results: PubChem BioAssay AID1159580 (chemical genetic matrix, 2015)
About 2,000 (36%) of roughly 5,500 compounds were called active. Roughly 18% stayed inconclusive and do not appear here. Rule as the data show it: active = normalized growth mostly below about 0.91 (no sharp cut-off); inconclusive = no clear call, values can overlap the other calls; inactive = mostly above about 0.92. The list shows a part of the results.

Experiment: chemical genetic growth profiling, strain panel (AID 1159580);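 also: tested at 20 µM; growth read once vehicle control cultures reached saturation at 30 °C; 1 = growth at the plate median or of vehicle wells; lower values mean less growth of the strain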
Conditions: growth OD

Measured: normalized growth

OC[C@H]1O[C@@](CO)(O[C@@H]2O[C@H](CO)[C@@H](O)[C@H](O)[C@H]2O)[C@@H](O[C@@H]2O[C@H](CO)[C@@H](O)[C@H](O)[C@H]2O)[C@@H]1O
inactive: S. cerevisiae deletion strains, locus YJR043C, strain POL32, active compounds read low 1.04 | S. cerevisiae deletion strains, locus YJR066W, strain TOR1, active compounds read low 0.956 | S. cerevisiae deletion strains, locus YKL009W, strain mrt4, active compounds read low 1.03 | S. cerevisiae deletion strains, locus YKL068W, active compounds read low 0.997 | S. cerevisiae deletion strains, locus YKL085W, strain MDH1 (second series), active compounds read low 1.01 | S. cerevisiae deletion strains, locus YKL085W, strain MDH1, active compounds read low 1.01 | S. cerevisiae deletion strains, locus YKL160W, strain elf1, active compounds read low 1.02 | S. cerevisiae deletion strains, locus YKR026C, strain gcn3, active compounds read low 0.994 | S. cerevisiae deletion strains, locus YKR091W, strain srl3, active compounds read low 1.01 | S. cerevisiae deletion strains, locus YLL001W, strain dnm1, active compounds read low 0.996 | S. cerevisiae deletion strains, locus YLL026W, active compounds read low 1.02 | S. cerevisiae deletion strains, locus YLL041C, strain sdh2, active compounds read low 1.01 | S. cerevisiae deletion strains, locus YLR027C, strain aat2, active compounds read low 1.01 | S. cerevisiae deletion strains, locus YLR039C, strain RIC1, active compounds read low 1.18 | S. cerevisiae deletion strains, locus YLR058C, strain SHM2, active compounds read low 1.03 | S. cerevisiae deletion strains, locus YLR102C, strain apc9, active compounds read low 1.02 | S. cerevisiae deletion strains, locus YLR113W, strain HOG1, active compounds read low 0.986 | S. cerevisiae deletion strains, locus YLR221C, strain rsa3, active compounds read low 1.01 | S. cerevisiae deletion strains, locus YLR258W, strain gsy2, active compounds read low 1.02 | S. cerevisiae deletion strains, locus YLR262C, strain YPT6 (second series), active compounds read low 1 | S. cerevisiae deletion strains, locus YLR262C, strain YPT6, active compounds read low 1.16 | S. cerevisiae deletion strains, locus YLR268W, strain sec22, active compounds read low 1.05 | S. cerevisiae deletion strains, locus YLR320W, strain mms22, active compounds read low 1.03 | S. cerevisiae deletion strains, locus YLR330W, strain CHS5, active compounds read low 1.02 | S. cerevisiae deletion strains, locus YLR342W, strain FKS1 (second series), active compounds read low 1.08 | S. cerevisiae deletion strains, locus YLR342W, strain FKS1, active compounds read low 1.02 | S. cerevisiae deletion strains, locus YLR357W, strain rsc2, active compounds read low 0.991 | S. cerevisiae deletion strains, locus YLR370C, strain arc18, active compounds read low 1.03 | S. cerevisiae deletion strains, locus YLR371W, strain rom2, active compounds read low 0.999 | S. cerevisiae deletion strains, locus YLR384C, strain iki3, active compounds read low 1.01 | S. cerevisiae deletion strains, locus YLR418C, strain cdc73, active compounds read low 1.09 | S. cerevisiae deletion strains, locus YML016C, strain PPZ1, active compounds read low 1.01 | S. cerevisiae deletion strains, locus YML032C, strain rad52, active compounds read low 1.03 | S. cerevisiae deletion strains, locus YML120C, strain ndi1, active compounds read low 1.03 | S. cerevisiae deletion strains, locus YML124C, strain tub3, active compounds read low 1.01 | S. cerevisiae deletion strains, locus YMR058W, strain fet3, active compounds read low 1.02 | S. cerevisiae deletion strains, locus YMR078C, strain ctf18, active compounds read low 1.02 | S. cerevisiae deletion strains, locus YMR125W, strain sto1, active compounds read low 1.02 | S. cerevisiae deletion strains, locus YMR129W, active compounds read low 1.03 | S. cerevisiae deletion strains, locus YMR205C, strain PFK2, active compounds read low 1.04 | S. cerevisiae deletion strains, locus YMR223W, strain ubp8, active compounds read low 1.03 | S. cerevisiae deletion strains, locus YMR231W, strain pep5, active compounds read low 1.01 | S. cerevisiae deletion strains, locus YMR263W, strain SAP30, active compounds read low 1.02 | S. cerevisiae deletion strains, locus YMR307W, strain GAS1, active compounds read low 1.03 | S. cerevisiae deletion strains, locus YNL067W, strain RPL9B, active compounds read low 1.03 | S. cerevisiae deletion strains, locus YNL071W, strain lat1, active compounds read low 1.01 | S. cerevisiae deletion strains, locus YNL128W, strain TEP1, active compounds read low 1.03 | S. cerevisiae deletion strains, locus YNL183C, strain NPR1, active compounds read low 0.946 | S. cerevisiae deletion strains, locus YNL209W, strain ssb2, active compounds read low 1.02 | S. cerevisiae deletion strains, locus YNL233W, strain BNI4, active compounds read low 1.06 | S. cerevisiae deletion strains, locus YNL248C, strain rpa49, active compounds read low 1.01 | S. cerevisiae deletion strains, locus YNL250W, strain rad50, active compounds read low 1.03 | S. cerevisiae deletion strains, locus YNL271C, strain bni1, active compounds read low 1.02 | S. cerevisiae deletion strains, locus YNL298W, strain CLA4, active compounds read low 1.02 | S. cerevisiae deletion strains, locus YNL307C, strain MCK1, active compounds read low 1.01 | S. cerevisiae deletion strains, locus YNL322C, strain KRE1 (second series), active compounds read low 1.02 | S. cerevisiae deletion strains, locus YNR049C, strain mso1, active compounds read low 1.02 | S. cerevisiae deletion strains, locus YNR052C, strain pop2, active compounds read low 1.03 | S. cerevisiae deletion strains, locus YOL006C, strain TOP1, active compounds read low 1.23 | S. cerevisiae deletion strains, locus YOL012C, strain htz1 1.32 | S. cerevisiae deletion strains, locus YOL147C, strain pex11, active compounds read low 1 | S. cerevisiae deletion strains, locus YOR001W, strain rrp6, active compounds read low 1 | S. cerevisiae deletion strains, locus YOR061W, strain CKA2, active compounds read low 1.04 | S. cerevisiae deletion strains, locus YOR069W, strain VPS5, active compounds read low 1.02 | S. cerevisiae deletion strains, locus YOR070C, strain gyp1, active compounds read low 1.01 | S. cerevisiae deletion strains, locus YOR080W, strain dia2, active compounds read low 1.02 | S. cerevisiae deletion strains, locus YOR083W, strain WHI5, active compounds read low 1.01 | S. cerevisiae deletion strains, locus YOR106W, strain vam3, active compounds read low 1 | S. cerevisiae deletion strains, locus YOR136W, strain idh2, active compounds read low 1.02 | S. cerevisiae deletion strains, locus YOR144C, strain elg1, active compounds read low 1.02 | S. cerevisiae deletion strains, locus YOR184W, strain ser1, active compounds read low 1.06 | S. cerevisiae deletion strains, locus YOR231W, strain MKK1, active compounds read low 1 | S. cerevisiae deletion strains, locus YOR265W, strain rbl2, active compounds read low 1.01 | S. cerevisiae deletion strains, locus YOR270C, strain vph1, active compounds read low 1.05 | S. cerevisiae deletion strains, locus YOR290C, strain snf2, active compounds read low 0.981 | S. cerevisiae deletion strains, locus YOR316C, strain cot1, active compounds read low 1.02 | S. cerevisiae deletion strains, locus YPL051W, strain arl3, active compounds read low 1.01 | S. cerevisiae deletion strains, locus YPL055C, strain LGE1, active compounds read low 1.08 | S. cerevisiae deletion strains, locus YPL078C, strain atp4, active compounds read low 1 | S. cerevisiae deletion strains, locus YPL106C, strain sse1, active compounds read low 1.02 | S. cerevisiae deletion strains, locus YPL240C, strain hsp82, active compounds read low 1.03 | S. cerevisiae deletion strains, locus YPL256C, strain CLN2, active compounds read low 1 | S. cerevisiae deletion strains, locus YPR119W, strain clb2, active compounds read low 1.03 | S. cerevisiae deletion strains, locus YPR141C, strain kar3, active compounds read low 1.02 | S. cerevisiae deletion strains, locus YPR163C, strain tif3, active compounds read low 1.04 | S. cerevisiae deletion strains, locus YPR167C, strain met16, active compounds read low 1.02 | S. cerevisiae deletion strains, strain wtn01, active compounds read low 1.04 | S. cerevisiae strains, strain wild type, active compounds read low 1.04
active: S. cerevisiae deletion strains, locus YKR001C, strain vps1, active compounds read low 1.11 [resistant]
